Reference: PubChem BioAssay AID624126 (The Scripps Research Institute Molecular Screening Center, 2012)
Out of some 360,000 compounds screened, about 1,400 (0.39%) were called active. This is one part of a sample in which actives are shown more often than they occur. A number with no mark means an inactive call.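 How the source made its calls: active means activation above its plate's cutoff, the mean activation of sample wells plus 3 SD; inactive means the rest.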

The compounds below were run against Muscarinic acetylcholine receptor M4 (Homo sapiens) (UniProt P08173) (assay: human M4 muscarinic receptor positive allosteric modulators, primary screen, CHO-K1 cells, Fluo-8 calcium fluorescence (AID 624126)). Conditions: CHO-K1 hM4/Gqi5, Fluo-8 calcium fluorescence, ACh EC20; at 3 µM; stronger effect = higher value; 0% = ACh EC20, 100% = maximal ACh.
Chain of Muscarinic acetylcholine receptor M4 (Homo sapiens) (P08173 whole entry, looked up): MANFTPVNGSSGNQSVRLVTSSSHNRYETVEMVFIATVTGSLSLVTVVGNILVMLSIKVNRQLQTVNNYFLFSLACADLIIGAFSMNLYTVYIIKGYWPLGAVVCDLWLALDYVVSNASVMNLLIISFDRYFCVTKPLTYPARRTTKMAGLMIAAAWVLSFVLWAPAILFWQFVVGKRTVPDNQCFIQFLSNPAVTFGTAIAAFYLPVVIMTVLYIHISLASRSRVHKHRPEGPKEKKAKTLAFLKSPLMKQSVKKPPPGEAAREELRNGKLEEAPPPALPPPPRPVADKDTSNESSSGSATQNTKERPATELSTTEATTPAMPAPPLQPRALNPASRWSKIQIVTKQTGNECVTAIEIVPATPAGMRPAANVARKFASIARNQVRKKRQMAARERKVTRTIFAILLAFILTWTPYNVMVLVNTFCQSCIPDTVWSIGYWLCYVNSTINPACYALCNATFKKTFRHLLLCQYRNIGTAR

Structure (SMILES) | activation
Cc1cccc(C)c1-n1nnnc1C1(C)CCC(=O)N1CCOc1ccccc1 (configuration not stated) | 6%
Cc1sc2ncnc(N3CCC(C(=O)Nc4nc5ccc(Cl)cc5s4)CC3)c2c1C | 7.24%
CC(OC(=O)/C=C/c1ccccc1)C(=O)Nc1ccc(C(N)=O)cc1 (configuration not stated) | 5.82%
Cn1nnc(NC(=S)NC(=O)c2ccccc2)n1 | 22.4%
CCN1C(=O)c2cccc3c(S(=O)(=O)Nc4ccccc4O)ccc1c23 | 17.5% (active)
CC(C)(C)C(=O)CN1C2=NCCN2c2ccccc21 | -8.44%
CC1(C(=O)NCc2ccc3c(c2)OCO3)CCN1C(=O)Cc1cccs1 (configuration not stated) | 3.27%
O=C(NCCCn1ccnc1)/C(=C\c1ccccc1F)NC(=O)c1ccccc1 | -3.09%
COc1ccc(C(=O)Nc2ccc(S(=O)(=O)Nc3onc(C)c3C)cc2)cc1OC | 31.2% (active)
Cc1ccc(-c2cc(C(=O)NCc3cn(C)nc3C)c3cc(Br)ccc3n2)cc1 | -8.1%
CN=C(NC#N)NCCSCc1nc[nH]c1C | -5.15%
COCCn1nnnc1C(c1cc2ccc(OC)cc2[nH]c1=O)N1CCc2ccccc2C1 (configuration not stated) | -1.22%
CN(C)C(=O)N1CCNCC1 | 4.12%
Cc1ccc2cccc(O)c2[n+]1[O-] | 16.2%
COCCNc1ncnc2c1ncn2[C@H]1CN(CCN2CCOCC2)C[C@@H](CO)O1 | -3.76%
O=[N+]([O-])c1ccc2[nH]c3c(c2c1)CCCC3O (configuration not stated) | 6.6%
Cc1ccc(C(=O)C(C)OC(=O)Cc2n[nH]c(=O)c3ccccc23)cc1C (configuration not stated) | -4.11%
CCOc1cc(C(C(=O)NCC2CCCO2)N(C(=O)Cn2nnc3ccccc32)c2cccc(OC)c2)ccc1O (configuration not stated) | 44.7% (active)
COc1ccc(-c2oc3ncn(Cc4ccco4)c(=N)c3c2-c2ccc(OC)cc2)cc1 | -6.61%
COc1ccc(CCNC(=O)COC(=O)c2ccc[nH]c2=O)cc1 | 11.3%
COC(=O)c1cc(C(=O)OCC(=O)Nc2cc(C)on2)cc([N+](=O)[O-])c1 | 19.2%
CC(=O)NC(NC(=S)Nc1c(C)n(C)n(-c2ccccc2)c1=O)C(Cl)(Cl)Cl (configuration not stated) | -1.16%
COc1ccc(/C=C/C(=O)N2CCCC2)cc1OC | 31.3% (active)
Cc1cccc(OCCC(=O)Nc2ccccc2C(N)=O)c1 | 0.92%
CCOc1ccc(NS(=O)(=O)c2ccc(C(=O)NCC3CCCO3)cc2)cc1 (configuration not stated) | -2.16%
COc1ccc(CN2C(=O)C(CC(=O)NC3CCCCC3)CC(C(=O)N3CCOCC3)=C2C)cc1 (configuration not stated) | 0.19%

Structure (SMILES) | activation
CSc1nc(C)cc(SC(C(C)=O)C(=O)Nc2ccccc2)n1 (configuration not stated) | 22.6% (active)
CC(=O)Oc1ccc(NC(=O)CCC2CCCCC2)c(C(=O)O)c1 | 4.74%
CCN(CC)c1ccc(C(=O)OCC(=O)c2ccco2)cc1 | -1.72%
CC(C)(C)N1CC(c2nc3ccccc3n2Cc2ccc(F)cc2)CC1=O (configuration not stated) | -1.38%
O=C1c2ccccc2NC(c2ccccn2)N1NS(=O)(=O)c1ccccc1 (configuration not stated) | 16.5%
CCOC(=O)c1sc(/N=C/Nc2nc(C)c(C(=O)OCC)s2)nc1C | 39% (active)
Cc1nc(N)sc1N=Nc1c(C)n(C)n(-c2ccccc2)c1=O | 3.22%
Cc1ccc(C(c2sc3nc(C)nn3c2O)N2CCN(c3ccccc3)CC2)cc1 (configuration not stated) | 4.41%
O=C(c1ccc(C(F)(F)F)cc1)C1CCCN(C(=O)c2csnn2)C1 (configuration not stated) | 5.9%
COc1ccc(CCNC(=O)CCn2c(=O)oc3ccccc32)cc1OC | 5.54%
CCOC(=O)c1c(NC(=O)C2CC=CCC2C(=O)O)sc(C)c1CC (configuration not stated) | 0.65%
COCCn1c(SCC(=O)N2CCCCCC2)nc2c(c1=O)SCC2 | 28% (active)
CC1CN(CCOc2ccccc2[N+](=O)[O-])CC(C)O1 (configuration not stated) | 1.64%
CCc1ccc(NC(=O)CSc2nnc(-c3cnccn3)n2Cc2ccco2)cc1 | -2.71%
N#CCSc1ccccc1NC(=O)CN1C(=O)NC(CCc2ccccc2)C1=O (configuration not stated) | 1.07%
CN(CC(=O)NCc1ccc2c(c1)OCO2)CC(=O)Nc1ccc(F)c(F)c1F | -5.56%
Cc1cc(C)c(OCCN2CC(C)OC(C)C2)c(Br)c1 (configuration not stated) | 20.4% (active)
CCn1c(SC(C)C(=O)Nc2ccc(N3CCOCC3)cc2)nnc1-c1ccco1 (configuration not stated) | 1.69%
C=CCOc1ccc(/C=C/C(=O)OC(C)C(=O)Nc2ccc(NC(C)=O)cc2)cc1 (configuration not stated) | 0.99%
OC[C@@H]1CN(Cc2ccc(Cl)cc2)C[C@H](n2cnc3c(NCc4ccncc4)ncnc32)O1 | -0.98%
O=C1CSc2ccc(S(=O)(=O)NCc3ccccc3)cc2N1 | 0.62%
O=C1C=C(c2ccc(Cl)cc2)C(=O)N1Nc1ccccc1 | -7.82%
CCn1c(SCC(=O)NC2CC2)nnc1-c1ccccn1 | -4.53%
Cc1ccc(S(=O)(=O)N2CCN(C(=O)CSc3cc(C)ccc3C)CC2)c(C)c1 | 18.8% (active)
Cc1ccc(S(=O)(=O)N(C)C)cc1NC(=O)C(C)OC(=O)c1ccc2ccccc2n1 (configuration not stated) | 21.1%
O=C(Nc1ccc2c(c1)OCCO2)C(C1CC1)N1CCC(Cc2ccccc2)CC1 (configuration not stated) | -15.2%
